Data on five molecules can be found in PubChem BioAssay.

The source made the active and inactive calls.

In test [1] the test system is PRMT1 (protein arginine N-methyltransferase 1). The experiment in a line: PRMT1 binders on small-molecule microarrays, primary screen, biochemical, small-molecule microarray, 635 nm fluorescence (AID 1088).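 Also: binding of Prmt1 protein to compounds spotted on small-molecule microarray slides.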 The conditions noted are these: small-molecule microarray binding, higher = more signal.
Test [2] can be described thus: yeast growth modulation, basal conditions, primary screen, YJM789 clinical isolate, OD600, 24 h (AID 1089).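 Also: growth of clinical yeast isolate S. cerevisiae YJM 789 seeded 1000 cells per well; test concentration not given here.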 The conditions noted are these: S. cerevisiae YJM789 growth, higher = more signal, called active from +8 up or from −8 down.
The nature of test [3]: fission yeast growth modulation, primary screen, strain 972, OD600, 24 h, no modulator (AID 1090).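 Also: basal condition with compound alone and no growth modifier present; test concentration not given here.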 The conditions noted are these: S. pombe 972 growth, higher = more signal, called active from +8 up or from −8 down.
The nature of test [4]: S. cerevisiae growth modulation with rapamycin, primary screen, strain BY4716, OD600, 96 h (AID 1091). Also: test concentration not given here. The conditions noted are these: higher = more signal, called active from +8 up or from −8 down.
The target in test [5] is Torsin-1A-interacting protein 2 (Homo sapiens) (UniProt Q8NFQ8). The experiment in a line: LULL1 binders on small-molecule microarray, primary screen, cell lysate, human LULL1 lysate, 635/667 nm fluorescence (AID 1092).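 Also: probe is lysate of COS7 cells overexpressing human LULL1; score merges per-feature 667 nm fluorescence with signal-to-noise.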 The note with it: hLULL1 lysate binding, 635 nm fluorescence, higher = more signal.
Chain of Torsin-1A-interacting protein 2 (Homo sapiens) (Q8NFQ8 whole entry, looked up): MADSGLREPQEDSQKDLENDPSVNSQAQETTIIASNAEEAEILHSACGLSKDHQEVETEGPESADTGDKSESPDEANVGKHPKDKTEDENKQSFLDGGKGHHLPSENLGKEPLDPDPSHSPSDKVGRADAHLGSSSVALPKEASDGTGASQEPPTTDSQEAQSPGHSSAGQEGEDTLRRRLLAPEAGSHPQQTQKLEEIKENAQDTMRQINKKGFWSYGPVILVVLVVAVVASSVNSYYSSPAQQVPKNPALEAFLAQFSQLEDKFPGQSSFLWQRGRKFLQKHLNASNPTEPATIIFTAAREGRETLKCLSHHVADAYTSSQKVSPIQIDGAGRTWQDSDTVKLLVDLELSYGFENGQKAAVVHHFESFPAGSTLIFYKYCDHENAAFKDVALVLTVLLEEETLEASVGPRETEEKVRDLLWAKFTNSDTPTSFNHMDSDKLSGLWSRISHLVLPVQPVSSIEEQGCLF
The nature of test [6]: E. coli growth modulation, two-sided OD650, primary screen, E. coli filamentation project, strain DRC41, 24 h (AID 1093).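 Also: MC1000 strain lacking acrAB efflux and sulA so SOS filamentation is blocked; test concentration not given here.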 The note with it: OD650, 24 h, higher = more signal, called active from +8 up or from −8 down.
The nature of test [7]: small-molecule microarray binders of probe aLefty2, primary screen, biochemical, biotinylated probe, 635/667 nm fluorescence (AID 1094).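 Also: score merges spot fluorescence near 667 nm with spot signal-to-noise ratio.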 The conditions noted are these: higher = more signal.
Test [8] has as its system Noggin (protein binding on small-molecule microarray). The experiment in a line: Noggin binders on small-molecule microarray, primary screen, biochemical, 635/667 nm fluorescence (AID 1095).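 Also: score merges 667 nm feature fluorescence with signal to noise over triplicate slides.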 The note with it: 635 nm fluorescence, higher = more signal.
For test [9], the target named is Neurogenic locus notch homolog protein 3 (Homo sapiens) (UniProt Q9UM47). The experiment in a line: NOTCH3 binders on small-molecule microarray, primary screen, biochemical, 635/667 nm fluorescence (AID 1096). The conditions noted are these: NOTCH3 binding, 635 nm fluorescence, higher = more signal.
Chain of Neurogenic locus notch homolog protein 3 (Homo sapiens) (Q9UM47 whole entry, looked up): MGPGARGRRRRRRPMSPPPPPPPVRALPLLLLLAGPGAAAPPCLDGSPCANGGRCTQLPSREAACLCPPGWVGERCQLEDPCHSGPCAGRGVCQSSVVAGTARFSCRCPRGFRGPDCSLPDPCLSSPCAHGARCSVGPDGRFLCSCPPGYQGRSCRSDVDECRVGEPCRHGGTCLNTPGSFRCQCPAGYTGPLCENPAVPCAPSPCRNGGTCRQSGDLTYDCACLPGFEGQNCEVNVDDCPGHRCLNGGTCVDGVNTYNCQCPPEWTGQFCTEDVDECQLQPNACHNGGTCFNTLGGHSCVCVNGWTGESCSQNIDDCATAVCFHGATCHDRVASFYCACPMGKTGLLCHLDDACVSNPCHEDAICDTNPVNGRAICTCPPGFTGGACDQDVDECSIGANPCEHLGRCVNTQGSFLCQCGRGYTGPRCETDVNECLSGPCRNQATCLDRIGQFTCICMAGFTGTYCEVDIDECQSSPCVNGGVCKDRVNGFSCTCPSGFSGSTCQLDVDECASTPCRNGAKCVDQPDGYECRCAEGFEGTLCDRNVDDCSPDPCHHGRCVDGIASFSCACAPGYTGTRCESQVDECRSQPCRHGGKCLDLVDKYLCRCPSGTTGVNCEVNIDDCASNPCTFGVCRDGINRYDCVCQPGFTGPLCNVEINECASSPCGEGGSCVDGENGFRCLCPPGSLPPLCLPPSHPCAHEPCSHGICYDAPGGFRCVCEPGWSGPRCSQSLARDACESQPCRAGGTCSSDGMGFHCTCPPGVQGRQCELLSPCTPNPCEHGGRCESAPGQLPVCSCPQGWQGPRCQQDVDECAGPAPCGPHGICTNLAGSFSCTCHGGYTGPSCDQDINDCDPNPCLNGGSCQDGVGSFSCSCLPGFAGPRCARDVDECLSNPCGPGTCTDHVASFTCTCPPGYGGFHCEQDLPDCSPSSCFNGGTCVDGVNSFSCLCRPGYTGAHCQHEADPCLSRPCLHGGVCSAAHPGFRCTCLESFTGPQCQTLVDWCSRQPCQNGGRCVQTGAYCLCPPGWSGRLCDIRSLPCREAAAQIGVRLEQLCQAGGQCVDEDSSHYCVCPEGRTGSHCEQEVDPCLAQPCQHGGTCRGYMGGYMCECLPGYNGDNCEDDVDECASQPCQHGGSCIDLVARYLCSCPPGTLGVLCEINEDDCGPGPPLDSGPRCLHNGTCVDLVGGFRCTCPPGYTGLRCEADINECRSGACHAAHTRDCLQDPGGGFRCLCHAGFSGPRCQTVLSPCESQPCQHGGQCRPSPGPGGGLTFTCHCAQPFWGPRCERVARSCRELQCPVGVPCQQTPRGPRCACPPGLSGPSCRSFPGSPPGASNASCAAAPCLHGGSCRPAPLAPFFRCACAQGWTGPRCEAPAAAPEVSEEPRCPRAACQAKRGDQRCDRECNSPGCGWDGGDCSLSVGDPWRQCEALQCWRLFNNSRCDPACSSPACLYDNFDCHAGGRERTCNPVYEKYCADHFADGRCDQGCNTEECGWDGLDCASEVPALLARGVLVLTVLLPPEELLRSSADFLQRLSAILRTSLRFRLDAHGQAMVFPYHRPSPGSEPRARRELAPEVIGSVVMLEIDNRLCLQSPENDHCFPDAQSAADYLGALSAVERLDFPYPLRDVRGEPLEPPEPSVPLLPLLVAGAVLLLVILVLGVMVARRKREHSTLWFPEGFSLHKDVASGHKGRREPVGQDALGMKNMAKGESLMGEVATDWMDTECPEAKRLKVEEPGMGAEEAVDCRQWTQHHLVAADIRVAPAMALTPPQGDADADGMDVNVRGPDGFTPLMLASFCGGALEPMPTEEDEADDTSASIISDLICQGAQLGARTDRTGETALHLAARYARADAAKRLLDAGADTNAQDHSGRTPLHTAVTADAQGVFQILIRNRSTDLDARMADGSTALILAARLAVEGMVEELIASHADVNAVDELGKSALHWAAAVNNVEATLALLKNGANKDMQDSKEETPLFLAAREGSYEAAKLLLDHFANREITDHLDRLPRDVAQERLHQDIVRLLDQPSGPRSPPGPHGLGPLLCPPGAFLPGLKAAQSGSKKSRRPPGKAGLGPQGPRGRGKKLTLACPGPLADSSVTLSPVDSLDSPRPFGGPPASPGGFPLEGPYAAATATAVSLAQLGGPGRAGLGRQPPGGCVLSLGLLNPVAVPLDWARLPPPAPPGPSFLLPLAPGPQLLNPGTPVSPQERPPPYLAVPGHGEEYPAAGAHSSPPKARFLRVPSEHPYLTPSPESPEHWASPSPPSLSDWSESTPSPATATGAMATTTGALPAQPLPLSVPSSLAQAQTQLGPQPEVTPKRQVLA
Test [10] can be described thus: small-molecule microarray binders of probe aEGFR, primary screen, biochemical, biotinylated probe, 635/667 nm fluorescence (AID 1097).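 Also: probe is a biotinylated anti-EGFR antibody binding compounds printed on slides; score combines fluorescence near 667 nm and signal to noise of each spot.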 The note with it: higher = more signal.
Test [11] deals with Plasmodium falciparum Sir2 (PF13_0152, Sir2A). The experiment in a line: pfSir2 binders on small-molecule microarrays, primary screen, biochemical, small-molecule microarray, 635 nm fluorescence (AID 1098).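 Also: score merges spot fluorescence intensity with its signal-to-noise ratio.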 The note with it: small-molecule microarray binding, fluorescence 635 nm; higher = more signal.
A short description of test [12]: small-molecule microarray binders of probe aDKK1, primary screen, biochemical, biotinylated probe, 635/667 nm fluorescence (AID 1099).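 Also: score merges 667nm spot fluorescence with signal to noise across triplicate slides; reference of the scale not given here.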 The note with it: higher = more signal.
The nature of test [13]: small-molecule microarray binders of probe aCHRDL2, primary screen, biochemical, biotinylated probe, 635/667 nm fluorescence (AID 1100). The note with it: higher = more signal.
The nature of test [14]: splicing luciferase reporter signal modulators, primary screen, spliceosome inhibition project, cell-based, HEK293, splice +/- reporter (AID 1101).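 Also: HEK293 cells carrying a splicing-competent luciferase reporter gene; test concentration not given here.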 The note with it: luminescence, 24 h, higher = more signal, called active from +8 up or from −8 down. A general note: Reporter assays use an easily measured gene product as a stand-in for the process of interest.
The target in test [15] is Fibroblast growth factor 10 (Homo sapiens) (UniProt O15520). The experiment in a line: FGF10 binders on small-molecule microarrays, primary screen, biochemical, small-molecule microarray, 635 nm fluorescence (AID 1102). The conditions noted are these: FGF10 binding, fluorescence 635 nm, higher = more signal.
Chain of Fibroblast growth factor 10 (Homo sapiens) (O15520 whole entry, looked up): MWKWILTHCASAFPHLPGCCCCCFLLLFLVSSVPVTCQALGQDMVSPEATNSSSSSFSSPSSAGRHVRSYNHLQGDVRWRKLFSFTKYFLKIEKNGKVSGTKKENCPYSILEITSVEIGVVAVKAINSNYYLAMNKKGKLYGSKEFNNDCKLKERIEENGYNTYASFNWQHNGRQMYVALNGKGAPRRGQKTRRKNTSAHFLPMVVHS
Test [16] deals with glycogen synthase kinase-3 (GSK3A per assay name; protocol says GSK3B). The experiment in a line: GSK3 binders on small-molecule microarrays, primary screen, biochemical, small-molecule microarray, 635 nm fluorescence, GSK3A (AID 1103). Also: the record names both GSK3A and GSK3B. The conditions noted are these: small-molecule microarray binding, fluorescence 635 nm; higher = more signal.
In test [17] the target is Epidermal growth factor receptor (Homo sapiens) (UniProt P00533). The experiment in a line: EGFR binders on small-molecule microarrays, primary screen, biochemical, small-molecule microarray, 635 nm fluorescence (AID 1104).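 Also: score merges 667 nm emission intensity with spot signal to noise over triplicate slides.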 The conditions noted are these: EGFR binding, higher = more signal.
Chain of Epidermal growth factor receptor (Homo sapiens) (P00533 whole entry, looked up): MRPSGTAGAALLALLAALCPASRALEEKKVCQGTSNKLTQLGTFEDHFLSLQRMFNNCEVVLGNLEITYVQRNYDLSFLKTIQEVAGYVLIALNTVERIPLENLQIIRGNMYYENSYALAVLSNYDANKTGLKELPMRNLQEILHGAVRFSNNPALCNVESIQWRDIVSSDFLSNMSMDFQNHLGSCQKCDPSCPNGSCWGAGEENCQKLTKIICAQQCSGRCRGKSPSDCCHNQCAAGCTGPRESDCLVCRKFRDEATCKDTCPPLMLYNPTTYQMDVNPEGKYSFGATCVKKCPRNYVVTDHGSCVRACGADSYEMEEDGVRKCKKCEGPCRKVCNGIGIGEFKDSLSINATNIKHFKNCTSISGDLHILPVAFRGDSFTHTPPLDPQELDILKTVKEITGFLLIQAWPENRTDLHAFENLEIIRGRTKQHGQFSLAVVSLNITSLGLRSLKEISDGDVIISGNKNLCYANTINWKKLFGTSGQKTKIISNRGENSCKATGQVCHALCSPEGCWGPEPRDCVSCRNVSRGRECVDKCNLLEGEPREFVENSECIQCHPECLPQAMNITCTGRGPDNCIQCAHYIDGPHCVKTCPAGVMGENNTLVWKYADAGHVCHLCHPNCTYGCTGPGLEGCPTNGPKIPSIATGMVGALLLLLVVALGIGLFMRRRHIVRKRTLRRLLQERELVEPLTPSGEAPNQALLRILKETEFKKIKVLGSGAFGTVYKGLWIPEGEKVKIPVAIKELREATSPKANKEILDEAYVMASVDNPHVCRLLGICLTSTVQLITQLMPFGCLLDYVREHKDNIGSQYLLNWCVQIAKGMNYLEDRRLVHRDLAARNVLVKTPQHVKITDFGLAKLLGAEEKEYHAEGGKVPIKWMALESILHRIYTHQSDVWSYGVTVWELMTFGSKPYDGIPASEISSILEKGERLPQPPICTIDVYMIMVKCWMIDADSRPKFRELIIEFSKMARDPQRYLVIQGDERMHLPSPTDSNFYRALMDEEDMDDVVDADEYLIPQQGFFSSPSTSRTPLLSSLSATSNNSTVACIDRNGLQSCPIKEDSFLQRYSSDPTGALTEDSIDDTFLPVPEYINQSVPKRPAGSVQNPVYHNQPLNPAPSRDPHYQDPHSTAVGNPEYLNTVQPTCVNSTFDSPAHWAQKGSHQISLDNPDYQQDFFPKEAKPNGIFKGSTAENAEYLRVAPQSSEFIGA
The target of test [18] is Follistatin-related protein 3 (Homo sapiens) (UniProt O95633). The experiment in a line: FSTL3 binders on small-molecule microarrays, primary screen, biochemical, small-molecule microarray, 635 nm fluorescence (AID 1105).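 Also: score merges emission near 667 nm and signal to noise per printed spot across three slides.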 The note with it: FSTL3 binding, higher = more signal.
Chain of Follistatin-related protein 3 (Homo sapiens) (O95633 whole entry, looked up): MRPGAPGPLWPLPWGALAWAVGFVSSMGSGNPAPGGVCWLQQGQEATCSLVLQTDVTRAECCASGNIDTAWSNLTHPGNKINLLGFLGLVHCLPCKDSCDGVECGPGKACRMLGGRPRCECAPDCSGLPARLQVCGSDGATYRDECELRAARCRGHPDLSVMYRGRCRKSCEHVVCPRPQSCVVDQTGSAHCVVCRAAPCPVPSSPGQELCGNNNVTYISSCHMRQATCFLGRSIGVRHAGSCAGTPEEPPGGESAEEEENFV
Test [19] addresses Dickkopf-related protein 1 (Homo sapiens) (UniProt O94907). The experiment in a line: DKK1 binders on small-molecule microarrays, primary screen, biochemical, small-molecule microarray, 635 nm fluorescence scan (AID 1106).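 Also: score merges emission near 667 nm with signal to noise over three replicate slides.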 The conditions noted are these: DKK1 binding, higher = more signal.
Test [20] has as its system Inhibin beta A chain (activin A). The experiment in a line: INHBA (activin A) binders on microarrays, primary screen, biochemical, small-molecule microarray, 635 nm fluorescence scan (AID 1107).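 Also: mouse activin A protein probed at 4.33 µg/mL on printed slides; score merges bound-protein fluorescence near 667 nm with spot signal-to-noise.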 The note with it: small-molecule microarray binding, higher = more signal.

Chain of Dickkopf-related protein 1 (Homo sapiens) (O94907 whole entry, looked up): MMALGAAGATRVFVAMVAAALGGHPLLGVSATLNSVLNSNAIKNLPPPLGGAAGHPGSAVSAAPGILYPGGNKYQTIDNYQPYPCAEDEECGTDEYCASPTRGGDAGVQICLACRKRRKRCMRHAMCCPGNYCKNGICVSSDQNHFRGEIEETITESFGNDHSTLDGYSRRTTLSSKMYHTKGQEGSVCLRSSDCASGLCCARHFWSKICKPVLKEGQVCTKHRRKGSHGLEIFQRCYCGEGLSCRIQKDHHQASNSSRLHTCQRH

`COc1cccc(C[C@H]2C[C@@H](CO[Si](C(C)C)(C(C)C)C(C)C)N3C(=O)[C@@]4(C(C)=O)O[C@@]23[C@@H]2C(=O)N(C)C(=O)[C@@H]24)c1`: the composite z-score in test [1] was 1.56; in test [5], 0.189; in [7], -0.105; in [8] it was 0.456; in test [9], 1.16; in [10], 0.127. Also, the composite z-score in test [11] is 0.95; in test [12], -0.0648; in test [13], -0.197; in [15] it was 1.22; in [16], 0.5; in test [17], 0.494. The composite z-score is 1.17 in test [18], 1.62 in [19] and -0.0336 in [20]. Moreover, the z-score in test [2] is 0.368 (inactive); in [3] it was 0.827 (inactive); in [4], 1.6 (inactive); in [6], -0.929 (inactive); in [14] it was -0.989 (inactive).
For the molecule `CCCCNC(=O)c1ccc(C#C[Si](C)(C)C)c(OC(C)=O)c1`, the composite z-score in [1] was 0.305; in [5], -0.092; in [7], -0.0926; in test [8] it was 0.309; in [9], -0.174; in test [10], -0.096. The composite z-score in test [11] is -0.0653; in [12], -0.31; in [13], -0.509; in [15] it was 0.458; in [16], 0.419; in [17] it was 0.315. In addition, the composite z-score in test [18] was 0.384; in test [19], 0.374; in [20], 0.58. The z-score in [2] was 0.453 (inactive); in [3], -2.02 (inactive); in [4], -0.973 (inactive); in test [6] it was 1.54 (inactive); in [14], -0.176 (inactive).
Take `CCCCC(O)C1C=CC2C(=O)NC(=O)C2N1Nc1ccc(Cl)cc1Cl` (stereo not given): the composite z-score in [1] was -0.338; in test [5] it was 2.28; in [7], 0.259; in test [8], -0.314; in test [9], 0.303; in test [10] it was -0.0232. For the same molecule, the composite z-score was 0.976 in [11]; 0.635 in [12]; 1.03 in test [13]; 0.228 in test [15]; -0.104 in test [16]; -0.429 in test [17]. In addition, the figures for the composite z-score in test [18], in test [19] and in test [20] were -0.125, -0.8 and 0.979, respectively. In addition, the z-score is -25.2 (active) in test [2]; -8.47 (active) in [3]; -1.58 (inactive) in test [4]; -1.55 (inactive) in test [6]; -0.167 (inactive) in [14].
Regarding `COCCCNC(=O)[C@@H]1c2ccccc2C(=O)N(C2CCCCC2)[C@H]1c1ccc(CO)cc1`, the composite z-score was -0.158 in test [1]; 2.86 in [5]; -0.018 in test [7]; -0.597 in test [8]; -0.47 in test [9]; -0.257 in test [10]. In addition, the composite z-score was 1.2 in test [11]; 0.164 in test [12]; 0.864 in [13]; -0.779 in test [15]; -1.82 in [16]; -1.22 in test [17]. Besides, the composite z-score was -0.849 in test [18], -1.54 in test [19] and -0.0501 in test [20]. Also, the z-score in test [2] is -0.0916 (inactive); in test [3], -0.769 (inactive); in [4] it was -0.285 (inactive); in test [6], 0.216 (inactive); in test [14], 0.0373 (inactive).
`COc1ccc(C#Cc2ccc3c(c2)[C@]2(C(=O)N3)[C@H](c3ccc(OCCO)cc3)N3[C@H](c4ccccc4)[C@H](c4ccccc4)OC(=O)[C@H]3[C@@H]2C(=O)O)cc1`: the composite z-score in [1] was 1.54; in test [5], 3.21; in test [7], -0.232; in test [8] it was 1.29; in test [9], 1.04; in [10] it was 0.0649. For the same molecule, the composite z-score in test [11] was found to be 0.955; in test [12] it was 0.606; in test [13], 0.176; in test [15], 1.42; in test [16], 1.22; in test [17], 0.398. For the same molecule, the figures for the composite z-score in test [18], in [19] and in [20] were 1.44, 0.183 and 0.751, respectively. Moreover, the z-score is 2.83 (inactive) in [2]; 0.685 (inactive) in [3]; 1.4 (inactive) in test [4]; 2.57 (inactive) in [6]; -1.35 (inactive) in test [14].
